Source: PubChem BioAssay (NCATS)
Inconclusive results are not listed. A call without a number means that no potency is given here. Active and inactive are the calls of the source. Unless noted, the call rests on the fitted dose curve; in most records, active means well fitted curve in the direction sought with a large enough effect; inconclusive means small, poorly fitted or top-dose-only effect, or another doubt; inactive means no such curve, though single readings can be large; an effect the other way counts as inactive or inconclusive.

Columns and labels:
[1] = target: Voltage-gated inwardly rectifying potassium channel KCNH2 (Homo sapiens) (UniProt Q12809); assay: qHTS Assay for Small Molecule Inhibitors of the Human hERG Channel Activity (AID 588834);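 further: lower thallium flux fluorescence means stronger hERG block; nearly all actives have a fitted effect of over 50% in size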; further: potency means the concentration at half of the fitted maximal effect
Procedure, shortened: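 Measured: FluxOR fluorescence after thallium stimulation in U2OS cells transduced with hERG by baculovirus. Compounds pre-incubated around 10 min; medium Opti-MEM with 2% FCS. AC50 from Hill equation.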

[2] = target: Luciferin 4-monooxygenase (Photinus pyralis) (UniProt P08659); assay: Biochemical firefly luciferase enzyme assay for NPC (AID 624030);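 further: purified P. pyralis luciferase at 10 nM with luciferin and ATP substrate; series mostly up to about 59 µM; nearly all actives have a fitted effect of over 70% in size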
Procedure, shortened: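 Direct inhibition of firefly luciferase enzyme (10 nM final, 50 mM Tris Acetate) assessed by luminescence within 5 minutes. Percent activity scaled between DMSO and PTC124 positive control, with concentration-effect curves classified by fit quality and response.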

[3] = S16 Schwann cell viability assay (CellTiter-Glo assay) (AID 624031); further: nearly all actives have a fitted effect of over 70% in size; further: potency means the concentration at half of the fitted maximal effect
Procedure, shortened: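 Cells were seeded at 500-750 per well in phenol red-free DMEM with 10% FBS and left overnight. Compounds or DMSO were pinned in, incubation ran 24 h at 37 °C/5% CO2, then CellTiter-Glo reagent was added and luminescence measured.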

[4] = S16 Schwann cell PMP22 intronic element firefly luciferase assay (AID 624032); further: nearly all actives have a fitted effect of over 30% in size; further: potency means the concentration at half of the fitted maximal effect
Procedure, shortened: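 Luciferase reporter of PMP22 intronic-element expression in stably transfected S16 rat Schwann cells, read by ONE-Glo luminescence after 24 h compound exposure at 37 C. Activity scaled between DMSO (0%) and positive-control PTC124; concentration-effect curves quality-classified.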

[5] = S16 Schwann cell PMP22 intronic element beta-lactamase assay (AID 624044; calls by dose curve; further: nearly all actives have a fitted effect of over 15% in size)
Procedure, shortened: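 Rat S16 Schwann cells with beta-Lac driven by a PMP22 intronic element, compound-treated 24 h at 37 °C. LiveBLAzer FRET B/G read: 460 nm normalized to potassium clavulanate vs DMSO; 535 nm FRET as viability; concentration-effect curves classified.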

[6] = target: Glutaminase kidney isoform, mitochondrial (Homo sapiens) (UniProt O94925); assay: qHTS for Inhibitors of Glutaminase (GLS): LOPAC Validation (AID 624146);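 further: glutamate product detected by oxidase and peroxidase coupled Amplex red fluorescence gain; series mostly up to about 46 µM; nearly all actives have a fitted effect of over 60% in size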
Procedure, shortened: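 Two-point fluorescence kinetic (t0, 30 min RT) for hKGA; glutamate detected via glutamate oxidase–HRP–Amplex Red. Substrate: 1 mM L-glutamine solution; buffer 45 mM KH2PO4, pH 8.2.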

Sequence of Glutaminase kidney isoform, mitochondrial (Homo sapiens) (O94925 whole entry, looked up, canonical isoform): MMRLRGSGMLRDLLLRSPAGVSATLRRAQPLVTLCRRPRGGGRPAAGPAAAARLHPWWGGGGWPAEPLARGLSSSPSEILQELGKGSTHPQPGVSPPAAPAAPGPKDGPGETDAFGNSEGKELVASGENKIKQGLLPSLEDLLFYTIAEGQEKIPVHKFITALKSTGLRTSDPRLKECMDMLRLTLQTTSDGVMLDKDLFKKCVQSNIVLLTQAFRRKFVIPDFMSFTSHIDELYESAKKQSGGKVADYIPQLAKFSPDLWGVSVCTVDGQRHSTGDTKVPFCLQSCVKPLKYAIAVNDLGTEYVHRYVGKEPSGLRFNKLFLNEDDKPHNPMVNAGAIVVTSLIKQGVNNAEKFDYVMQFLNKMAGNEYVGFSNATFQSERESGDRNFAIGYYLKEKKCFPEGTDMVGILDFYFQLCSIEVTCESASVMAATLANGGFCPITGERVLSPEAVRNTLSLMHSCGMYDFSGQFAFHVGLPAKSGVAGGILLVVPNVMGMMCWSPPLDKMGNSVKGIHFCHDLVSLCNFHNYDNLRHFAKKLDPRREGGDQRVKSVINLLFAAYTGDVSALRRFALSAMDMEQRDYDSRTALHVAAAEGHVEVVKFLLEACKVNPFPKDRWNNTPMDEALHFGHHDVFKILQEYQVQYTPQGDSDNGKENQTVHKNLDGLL
Sequence of Voltage-gated inwardly rectifying potassium channel KCNH2 (Homo sapiens) (Q12809 whole entry, looked up): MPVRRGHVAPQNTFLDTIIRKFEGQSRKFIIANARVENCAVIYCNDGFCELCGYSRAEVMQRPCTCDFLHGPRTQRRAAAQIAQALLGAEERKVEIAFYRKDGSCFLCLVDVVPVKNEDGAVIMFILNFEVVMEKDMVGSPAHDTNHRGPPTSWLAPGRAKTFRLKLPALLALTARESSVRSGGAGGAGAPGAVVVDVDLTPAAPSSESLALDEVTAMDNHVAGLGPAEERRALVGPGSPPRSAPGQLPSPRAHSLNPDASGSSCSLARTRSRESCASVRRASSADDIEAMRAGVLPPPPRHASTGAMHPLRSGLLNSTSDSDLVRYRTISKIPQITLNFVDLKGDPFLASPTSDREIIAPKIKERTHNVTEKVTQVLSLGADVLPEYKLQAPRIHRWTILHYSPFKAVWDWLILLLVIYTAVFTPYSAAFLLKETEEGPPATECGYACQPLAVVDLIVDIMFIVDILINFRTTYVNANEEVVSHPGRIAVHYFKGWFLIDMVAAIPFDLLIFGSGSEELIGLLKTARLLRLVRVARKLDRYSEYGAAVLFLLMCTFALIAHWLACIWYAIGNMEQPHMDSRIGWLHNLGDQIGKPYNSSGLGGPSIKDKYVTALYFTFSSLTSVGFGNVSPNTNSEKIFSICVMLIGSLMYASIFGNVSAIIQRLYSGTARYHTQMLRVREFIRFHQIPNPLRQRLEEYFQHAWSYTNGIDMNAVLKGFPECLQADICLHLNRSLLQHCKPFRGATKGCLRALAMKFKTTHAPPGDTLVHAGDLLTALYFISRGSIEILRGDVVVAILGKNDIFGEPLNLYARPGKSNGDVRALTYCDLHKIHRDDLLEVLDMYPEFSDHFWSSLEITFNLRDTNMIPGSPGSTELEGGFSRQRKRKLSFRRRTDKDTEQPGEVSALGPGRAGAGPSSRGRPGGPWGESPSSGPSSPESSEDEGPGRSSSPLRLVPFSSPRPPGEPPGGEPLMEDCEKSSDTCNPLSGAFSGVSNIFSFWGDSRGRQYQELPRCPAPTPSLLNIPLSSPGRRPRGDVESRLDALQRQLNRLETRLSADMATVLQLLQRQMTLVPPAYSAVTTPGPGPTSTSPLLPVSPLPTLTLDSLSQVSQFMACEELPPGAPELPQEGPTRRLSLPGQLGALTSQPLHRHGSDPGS
Sequence of Luciferin 4-monooxygenase (Photinus pyralis) (P08659 whole entry, looked up): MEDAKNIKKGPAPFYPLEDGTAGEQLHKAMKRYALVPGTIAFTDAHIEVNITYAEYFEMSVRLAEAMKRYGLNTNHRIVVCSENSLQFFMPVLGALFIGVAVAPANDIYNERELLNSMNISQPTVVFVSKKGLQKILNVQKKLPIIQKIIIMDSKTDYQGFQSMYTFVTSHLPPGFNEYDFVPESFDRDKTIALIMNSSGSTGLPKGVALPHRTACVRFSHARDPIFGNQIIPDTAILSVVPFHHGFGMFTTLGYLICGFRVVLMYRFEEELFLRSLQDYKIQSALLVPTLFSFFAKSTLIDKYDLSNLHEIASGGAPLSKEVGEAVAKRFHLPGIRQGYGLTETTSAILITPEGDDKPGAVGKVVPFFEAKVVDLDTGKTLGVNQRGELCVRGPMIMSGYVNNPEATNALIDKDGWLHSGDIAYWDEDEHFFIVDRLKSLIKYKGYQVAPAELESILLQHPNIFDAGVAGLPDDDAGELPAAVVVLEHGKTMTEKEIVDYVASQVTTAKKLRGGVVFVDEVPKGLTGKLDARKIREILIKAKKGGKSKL

## CC(C)(C#N)c1cc(Cn2cncn2)cc(C(C)(C)C#N)c1
[1]
  Potency: inactive
[2]
  Potency: inactive
[3]
  Potency: inactive
[4]
  Potency: inactive

## COC(=O)Nc1nc2ccc(Sc3ccccc3)cc2[nH]1
[1]
  Potency: inactive
[2]
  Potency: inactive
[3]
  Potency: inactive
[4]
  Potency: inactive

## CCOC(=O)[C@H](CCc1ccccc1)N[C@H]1CS[C@H](c2cccs2)CN(CC(=O)O)C1=O
[1]
  Potency: inactive
[2]
  Potency: inactive
[3]
  Potency: inactive
[4]
  Potency: inactive
[5]
  Potency: inactive

## NC(=O)c1cccc(N)c1
[1]
  Potency: inactive
[6]
  outcome: inactive

## Nc1ccc(S(=O)(=O)Nc2ccccn2)cc1
[1]
  Potency: inactive
[2]
  Potency: inactive
[3]
  Potency: inactive
[4]
  Potency: inactive
[5]
  Potency: inactive

## Cn1nnc2c(C(N)=O)ncn2c1=O
[1]
  Potency: inactive
[2]
  Potency: inactive
[3]
  Potency: inactive
[4]
  Potency: inactive

## CNS(=O)(=O)Cc1ccc2[nH]cc(CCN(C)C)c2c1
[1]
  Potency: inactive
[2]
  Potency: inactive
[3]
  Potency: inactive
[4]
  Potency: inactive

## CCC(C)(C)c1ccc(CC(C)CN2C[C@@H](C)O[C@@H](C)C2)cc1 (stereo partly drawn)
[1]
  Potency: 12.6 µM (active)
[2]
  Potency: inactive
[3]
  Potency: inactive
[4]
  Potency: inactive
[5]
  Potency: inactive

## O=NN(CCCl)C(=O)NC1CCCCC1
[1]
  Potency: inactive
[2]
  Potency: inactive
[3]
  Potency: inactive
[4]
  Potency: inactive
[5]
  Potency: inactive

## COc1nc(N)nc2c1ncn2[C@@H]1O[C@H](CO)[C@@H](O)[C@@H]1O
[1]
  Potency: inactive
[2]
  Potency: inactive
[3]
  Potency: inactive
[4]
  Potency: 2.03 µM (active)

## CC[C@H](NC(C)C)[C@H](O)c1ccc(O)c2[nH]c(=O)ccc12
[1]
  Potency: inactive
[2]
  Potency: inactive
[3]
  Potency: inactive
[4]
  Potency: inactive
[5]
  Potency: inactive

## O=C(O)CSCC(=O)NC1CCSC1=O (stereo not drawn)
[2]
  Potency: inactive

## CN(CCOc1ccc(CC2SC(=O)NC2=O)cc1)c1ccccn1 (stereo not drawn)
[1]
  Potency: inactive
[3]
  Potency: inactive
[4]
  Potency: inactive
[5]
  Potency: inactive

## CCCCS(=N)(=O)CCC(N)C(=O)O (stereo not drawn)
[1]
  Potency: inactive
[6]
  outcome: inactive

## CCOCC(O)COc1ccc(NC(=O)CC[S+](C)C)cc1 (stereo not drawn)
[1]
  Potency: inactive
[2]
  Potency: inactive
[3]
  Potency: inactive
[4]
  Potency: inactive

## CNNCc1ccc(C(=O)NC(C)C)cc1
[1]
  Potency: inactive
[2]
  Potency: inactive
[4]
  Potency: inactive

## CCN1CCCC1CNC(=O)c1cc(S(N)(=O)=O)ccc1OC (stereo not drawn)
[1]
  Potency: 10 µM (active)
[6]
  outcome: inactive

## CC(N)C12CC3CC(CC(C3)C1)C2 (stereo not drawn)
[1]
  Potency: inactive
[2]
  Potency: inactive
[3]
  Potency: inactive
[4]
  Potency: inactive

## O=S(=O)(O)CCS
[1]
  Potency: inactive
[2]
  Potency: inactive
[3]
  Potency: inactive
[4]
  Potency: inactive
[5]
  Potency: inactive

## CN(Cc1cc(Br)cc(Br)c1N)C1CCCCC1
[1]
  Potency: 3.16 µM (active)
[2]
  Potency: inactive
[4]
  Potency: 36.1 µM (active)

## CCn1cc(C(=O)O)c(=O)c2cc(F)c(N3CCN(C)CC3)cc21
[2]
  Potency: inactive
[3]
  Potency: inactive
[4]
  Potency: inactive
[5]
  Potency: inactive

## CC(C)OC(=O)OCOP(=O)(CO[C@H](C)Cn1cnc2c(N)ncnc21)OCOC(=O)OC(C)C
[2]
  Potency: inactive

## O=C(O)c1cn(C2CC2)c2cc(N3CCNCC3)c(F)cc2c1=O
[3]
  Potency: inactive
[4]
  Potency: inactive

## COc1cc(NCc2ccc3nc(N)nc(N)c3c2C)cc(OC)c1OC
[2]
  Potency: inactive
[3]
  Potency: 28.7 µM (active)
[4]
  Potency: 0.455 µM (active)

## NC(=O)c1ccc2[nH]ccc2c1
[6]
  outcome: inactive

## Cc1c(-c2ccc(O)cc2)n(Cc2ccc(OCCN3CCCCCC3)cc2)c2ccc(O)cc12
[2]
  Potency: inactive

## CCOc1cc(N)c(Cl)cc1C(=O)NCC1CN(Cc2ccc(F)cc2)CCO1 (stereo not drawn)
[3]
  Potency: inactive
[4]
  Potency: inactive
[5]
  Potency: inactive

## CCCCc1oc2ccc(NS(C)(=O)=O)cc2c1C(=O)c1ccc(OCCCN(CCCC)CCCC)cc1
[2]
  Potency: inactive

## Cc1nnc(C(=O)NC(C)(C)c2nc(C(=O)NCc3ccc(F)cc3)c(O)c(=O)n2C)o1
[2]
  Potency: inactive

## CNS(=O)(=O)CCc1ccc2[nH]cc(C3CCN(C)CC3)c2c1
[2]
  Potency: inactive

## CN(C)CCc1c[nH]c2ccc(CS(=O)(=O)N3CCCC3)cc12
[2]
  Potency: inactive
[3]
  Potency: inactive
[4]
  Potency: inactive

## O[C@@H](CNC[C@H](O)[C@H]1CCc2cc(F)ccc2O1)[C@@H]1CCc2cc(F)ccc2O1
[2]
  Potency: inactive

## C1CCC(C(CC2CCCCN2)C2CCCCC2)CC1 (stereo not drawn)
[2]
  Potency: inactive
[3]
  Potency: 18.1 µM (active)
[4]
  Potency: 32.2 µM (active)

## CC1CC2C3CCC4=CC(=O)C=C[C@]4(C)[C@@]3(F)[C@@H](O)C[C@]2(C)[C@@]1(O)C(=O)CO (stereo partly drawn)
[6]
  outcome: inactive

## CC(C)C[C@H](NC(=O)[C@H](CCc1ccccc1)NC(=O)CN1CCOCC1)C(=O)N[C@@H](Cc1ccccc1)C(=O)N[C@@H](CC(C)C)C(=O)[C@@]1(C)CO1
[2]
  Potency: inactive

## COc1cc2nc(N3CCCN(C)CC3)nc(NC3CCN(Cc4ccccc4)CC3)c2cc1OC
[6]
  outcome: inactive
